Screening data as filed in PubChem.
Only some compounds are listed: those with a hit (about 18% of all), similar ones and a draw of the others.
TDP1 cell CPT: growth inhibition of DT40 Tdp1-/-;hTDP1 cells with camptothecin (screen for TDP1 inhibitors); 420,000 compounds, 12% hits; Potency, µM (series often up to 46.2 µM), without a hit: top-dose activity change, negative = growth inhibition, actives largely listed as inhibitors; chicken DT40 Tdp1-/-;hTDP1 cells + 20 nM CPT, ATP luminescence, 48 h; note: potency is the fitted concentration of half-maximal effect; nearly all actives have a fitted effect of over 55% in size
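Cell growth measured by CellTiter-Glo luminescence after a minimum 48 h, 37 C compound exposure with 20 nM CPT in Tdp1-knockout DT40 cells stably expressing hTDP1, seeded 400/well; qHTS titration format.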
CtBP-E1A inh: CtBP/E1A binding inhibition; AlphaScreen GST-E1A/His-CtBP binding, 1536-well; hits give low values; activity change, % (no concentration beside the values); 340,000 compounds, 0.49% hits; AID 651724; in the data active = activity change below about -65%; inconclusive = mostly about -30% to -63%
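Homogeneous bead-based format: GST-tagged E1A captured on glutathione donor beads, His-tagged CtBP on nickel acceptor beads; compounds precede bead addition by 2 h at 37 °C.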
DT40 TDP1 no CPT: qHTS for Inhibitors of human tyrosyl-DNA phosphodiesterase 1 (TDP1): qHTS in cells in absence of CPT; Potency, µM (titrated, usually from 46.2 µM), for the others: at the top dose activity change, negative = growth inhibition, usual class: inhibitors; AID 686978, 2013; 420,000 compounds, 15% hits; DT40 Tdp1-/- hTDP1 cells, no CPT, ATP luminescence, 48 h; note: potency is the fitted concentration of half-maximal effect; nearly all actives have a fitted effect of over 55% in size
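Cells were dispensed at 400 per well, compounds added by pin tool, plates incubated ≥48 hr at 37 °C, then CellTiter-Glo added for 30 min at room temperature before luminescence reading. Line: DT40 Tdp1-/- complemented with hTDP1; camptothecin omitted.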
Six1-Eya2 inh: Six1/Eya2 interaction inhibition; Q15475+O00167; AlphaScreen GST-Six1/His-Eya2 binding, biochemical; hits give low values; activity change, % (no concentration beside the values); 360,000 compounds, 0.56% hits; AID 651725; in the data active = activity change below about -65%; inconclusive = mostly about -30% to -63%
Target sequence (O00167 whole entry, looked up): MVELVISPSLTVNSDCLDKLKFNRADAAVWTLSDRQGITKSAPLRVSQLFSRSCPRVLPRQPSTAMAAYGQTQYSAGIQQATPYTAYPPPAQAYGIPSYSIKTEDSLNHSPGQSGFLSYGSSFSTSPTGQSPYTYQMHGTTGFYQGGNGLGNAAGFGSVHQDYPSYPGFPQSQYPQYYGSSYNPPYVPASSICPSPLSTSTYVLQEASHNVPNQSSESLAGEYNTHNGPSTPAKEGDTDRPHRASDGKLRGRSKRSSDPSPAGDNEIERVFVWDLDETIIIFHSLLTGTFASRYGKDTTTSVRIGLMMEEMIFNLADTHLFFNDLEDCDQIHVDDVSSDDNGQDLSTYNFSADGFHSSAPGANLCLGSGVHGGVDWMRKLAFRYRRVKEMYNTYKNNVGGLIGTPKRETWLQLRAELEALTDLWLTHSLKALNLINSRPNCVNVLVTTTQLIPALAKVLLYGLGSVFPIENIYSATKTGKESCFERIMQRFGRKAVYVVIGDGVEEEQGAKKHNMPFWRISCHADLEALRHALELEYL
Target sequence (Q15475 whole entry, looked up): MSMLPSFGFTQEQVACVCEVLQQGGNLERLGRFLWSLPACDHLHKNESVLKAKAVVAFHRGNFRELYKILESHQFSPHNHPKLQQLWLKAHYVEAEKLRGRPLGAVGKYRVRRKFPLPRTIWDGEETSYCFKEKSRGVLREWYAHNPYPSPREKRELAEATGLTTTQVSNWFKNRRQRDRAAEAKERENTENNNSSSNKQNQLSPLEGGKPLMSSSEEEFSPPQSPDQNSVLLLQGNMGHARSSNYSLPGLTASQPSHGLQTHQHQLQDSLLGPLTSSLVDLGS
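AlphaScreen luminescence read after one hour at 37 °C in darkness. Pin-transferred compounds met GST-Six1 and His-Eya2 protein (5X stock 250 nM/500 nM) plus glutathione donor and Ni-chelate acceptor beads (5X, 50 ug/mL).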
IL-1B inflam inh: inflammasome signaling inhibition, IL-1 beta readout; THP-1 LPS/ATP IL-1B secretion, AlphaLISA, 16 h; hits give low values; activity change, % at 57.5 µM; 360,000 compounds, 4.7% hits; AID 743279; in the data active = activity change below about -50%; inconclusive = mostly about -30% to -49%
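THP-1 cells pretreated 1 hr with compounds (up to 57.5 uM final), then stimulated with LPS (250 ng/mL final) plus ATP (1.25 mM final); secreted IL-1B measured by AlphaLISA after 16 hr, decreased signal indicating inhibition.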
TDP1 block: TDP1 (human) enzyme inhibition | Q9NUW8 | recombinant TDP1, AlphaScreen DNA substrate cleavage | Potency, µM (top dose mostly 130 µM), for the others: at the top dose activity change, negative = inhibition, most hits filed as inhibitors | 350,000 compounds, 0.28% hits; note: potency is the fitted concentration of half-maximal effect; nearly all actives have a fitted effect of over 40% in size
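Recombinant human Tdp1 (E. coli-expressed, 1 nM final) preincubated with compounds 15 min at room temperature, then 5'-biotin/3'-phosphotyrosine-FITC DNA substrate (15 nM final) added for 5 min. AlphaScreen beads (10 ug/ml final) added 10 min; cleavage lowers signal.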
An asterisk follows results filed as active; ? = inconclusive; . = not tested or not shown; ! = repeats disagree; [ ] = dose if it differs, or a comment. Unless noted, calls come from the whole dose curve; as a rule, active = well fitted curve in the direction sought with a large enough effect; inconclusive = small, poorly fitted or top-dose-only effect, or another doubt; inactive = no such curve, though single readings can be large; an effect the other way counts as inactive or inconclusive. % is set by controls: 0 for no effect and ±100 for the full control effect.

SMILES	TDP1 cell CPT	CtBP-E1A inh	DT40 TDP1 no CPT	Six1-Eya2 inh	IL-1B inflam inh	TDP1 block
Cn1c(=O)c2c(SCCN3CCOCC3)nc(C3CCCC3)nc2n(C)c1=O	16µM*	11	21µM*	6	30	1%
CC(=O)Nc1ccc(C2=CC(=O)C[C@H](c3ccc(Cl)cc3)C2)cc1	18µM*	2	16µM*	-5	?	2%
O=C(COc1ccccc1Cl)Nc1ccc(S(=O)(=O)Nc2ccccn2)cc1	?	-16	?	-23	?	3%
O=C(CSc1nnc(-c2ccc3c(c2)OCCO3)o1)N1CCCC1	-11%	23	-8%	14	27	6%
CC(C)(C)OC(=O)N1CCC2(CC1)Oc1ccc(F)cc1C(=O)C21CC(c2ccccc2)=NO1 (stereo not given)	23µM*	-6	?	-9	?	.
CCOc1cc(NC(=O)Nc2ccc(F)cc2)c(OCC)cc1NC(=O)CC	-2%	.	5%	-2	0	.
Cn1c2ccccc2c2cc(/C=N/NC(=O)c3ccc(N)cc3)ccc21	?	-20	18µM*	-8	?	6%
CN(CC(O)CON=C1c2ccccc2-c2ccccc21)S(=O)(=O)c1ccc(Br)cc1 (stereo not given)	16µM*	11	?	3	?	-3%
CNC(=O)c1ccsc1NC(=O)c1ccc(S(=O)(=O)N2CCCc3ccccc32)cc1	21µM*	1	21µM*	-2	-18	0%
CC(CCc1ccccc1)NC(=O)C1CCN(S(=O)(=O)c2cnc[nH]2)CC1 (stereo not given)	-1%	3	-6%	5	-55*	3%
O=C(NNc1cccc(Cl)n1)Nc1ccccc1	1%	-2	-16%	8	-10	3%
COCCNC(=O)C1CC(c2cccc(F)c2)=NO1 (stereo not given)	13%	14	-12%	2	16	1%
CCC(=O)c1ccc(OCC(=O)N(C)CC(=O)Nc2cccc(F)c2)cc1	-4%	.	-5%	4	21	0%
CCn1c(C)nc2cc(C(=O)NNC(=S)NC(=O)c3ccccc3)ccc21	?	.	23µM*	-1	14	4%
CC(NC(=O)CNC(=S)N(Cc1cccs1)C1CCCC1)c1ccccc1 (stereo not given)	?	1	16µM*	-9	-24	5%
N#Cc1c(C(F)(F)F)cc(-c2cccs2)nc1SCC(=O)Nc1ccc(Cl)cc1	16µM*	.	?	.	.	.
O=C(CSc1cccs1)Nc1ccc2ccccc2c1	-15%	12	-24%	3	?	-5%
CCn1cc(CN2CCc3c([nH]c4ccccc34)C2c2cccc(O)c2)c(C)n1 (stereo not given)	-1%	4	?	-15	4	10%
Cc1oc2c(c(C)cc3oc(=O)c(CC(=O)NCc4ccccc4)c(C)c32)c1C	13%	.	3%	.	.	9%
O=C(c1ccoc1)N1CCC2(CC1)Oc1ccc(F)cc1C(=O)C21CC(c2ccccc2)=NO1 (stereo not given)	?	?	?	-5	-20	5%
O=C(N/N=C/c1ccc(OC(=O)c2ccccc2)cc1)c1ccc(CN2CCOCC2)cc1	?	-11	12µM*	-5	8	5%
CC(C)Cc1ccc(CN2CCCC(NC(=O)c3nn(C)c(=O)c4ccccc34)C2)cc1 (stereo not given)	?	-11	?	0	-13	8%
CCn1nc(C(=O)Nc2nc(-c3ccccn3)cs2)c2ccccc2c1=O	2.9µM*	.	3.3µM*	?	1	0%
CC(O)(c1ccc(F)c(F)c1)c1nc(-c2cc3ccccc3o2)cs1 (stereo not given)	?	4	15µM*	4	6	.
COC(=O)c1cccc(Nc2nc(-c3cccnc3)nc3ccccc23)c1	?	-29	9.2µM*	-15	-22	.
SMILES	TDP1 cell CPT	CtBP-E1A inh	DT40 TDP1 no CPT	Six1-Eya2 inh	IL-1B inflam inh	TDP1 block
O=C(O)CCCN1C(=O)C2C3CCC(O3)C2C1=O (stereo not given)	2%	1	?	10	11	8%
O=C(CSc1nc2ccc(Nc3nc(N4CCCC4)nc(N4CCCC4)n3)cc2s1)NCc1ccco1	5.8µM*	7	6.5µM*	-15	0	.
Cc1c(/C=C(\C#N)C(=O)Nc2cccc(Cl)c2)c2ccccc2n1Cc1ccccc1	?	.	5.8µM*	.	.	1%[12.3 µM]
CCN(CC)S(=O)(=O)c1ccc2c(c1)c(=O)c(C(=O)N1CCN(c3cc(Cl)ccc3C)CC1)cn2C	16µM*	.	?	.	.	2%
CCS(=O)(=O)N1CCc2cc(C(=O)Nc3ccc(C(=O)OC)cc3)ccc21	?	.	?	.	.	0%
COc1ccc2nc(C)cc(NCc3ccc(F)cc3)c2c1	?	-8	23µM*	-12	-79*	4%
O=C(Nc1ccc(N2CCOCC2)cc1Cl)C1CCN(C(=O)OCc2ccccc2)CC1	?	-4	16µM*	-7	0	3%
Cc1sc2ncnc(N3CCN(Cc4ccccc4)CC3)c2c1-c1ccc(F)cc1	?	-3	?	6	-55*	11%
CCOC(=O)C1=C(C)NC(=S)NC1c1ccco1 (stereo not given)	-3%	-12	?	1	-9	0%
CCOc1ccc(C2=CC(c3cc(Br)ccc3F)n3ncnc3N2)cc1Cl (stereo not given)	15µM*	.	18µM*	.	.	6%
CCNC(=O)c1c(NC(=O)c2cc(-c3cc(C)cc(C)c3O)n[nH]2)sc2c1CCCC2	?	-2	5.8µM*	10	-1	.
CC(=O)OC[C@@H]1O[C@@H](O/N=C2/C[C@@H](O)[C@@H](O)[C@@H]3[C@@H]4C(=O)N(C5CCCCC5)C(=O)[C@H]4CC[C@@H]23)[C@H](OC(C)=O)[C@H](OC(C)=O)[C@@H]1OC(C)=O	.	.	.	.	.	4%[21 µM]
CC(C)OC(=O)N(C)C[C@H]1OCc2cnnn2CCCC(=O)N([C@@H](C)CO)C[C@H]1C	12%	3	7%	9	-7	.
O=C(Nc1ccccc1)C1=C[C@H](c2coc3ccccc3c2=O)C[C@H](OCc2ccc(CO)cc2)O1	?	2	?	-5	?	3%
CN1CCN(S(=O)(=O)c2cccc(C(=O)Nc3nccs3)c2)CC1	1%	-20	-16%	-8	22	.
Cc1ccc2c(c1)nnn2C1CCN(CC(=O)Nc2ccc3c(c2)OCCO3)CC1	5%	3	-8%	-3	-14	8%
CC/C(=C/c1ccccc1)c1cc(Oc2ccccc2)cc2oc3ccccc3c12	-10%	.	-17%	.	.	.
COCCNC(=O)Cc1c(C)c2c(cc(C)c3c(C)coc32)oc1=O	-22%	.	?	0	-4	.
O=C(Nc1ccccc1)Nc1ccc(-n2ccc(C(F)(F)F)n2)cc1	?	-2	18µM*	8	?	5%
C[C@H](CO)N1C[C@H](C)[C@@H](CN(C)Cc2cccc(C(F)(F)F)c2)OCc2cnnn2CCCC1=O	?	0	?	5	-3	.
